Reference: PubChem BioAssay (NCATS)
Records with an inconclusive call do not appear. Active and inactive are the calls of the source. The call rests on the fitted dose curve; in most records, active means well fitted curve in the direction sought with a large enough effect; inconclusive means small, poorly fitted or top-dose-only effect, or another doubt; inactive means no such curve, though single readings can be large; an effect the other way counts as inactive or inconclusive.

Tests used:
[1] = Quantitative High-Throughput drug screen in 47 multiple myeloma cell lines against the NCATS MIPE library collection: EJM_DSMZ cell viability assay (AID 1918926; further: nearly all actives have a fitted effect of over 30% in size)
Procedure, shortened: (§1)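 Luminescent ATP measurement with CellTiter-Glo gives viability, scaled between DMSO-only wells (100%) and media-only wells (0%). Cells, 500 per well, faced library compounds for 48 hours at 37C.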

[2] = Quantitative High-Throughput drug screen in 47 multiple myeloma cell lines against the NCATS MIPE library collection: AMO1_DSMZ cell viability assay (AID 1918927; further: nearly all actives have a fitted effect of over 30% in size)
Procedure, shortened: as §1

[3] = Quantitative High-Throughput drug screen in 47 multiple myeloma cell lines against the NCATS MIPE library collection: ARP1_JJKsccF8 cell viability assay (AID 1918928; further: nearly all actives have a fitted effect of over 40% in size)
Procedure, shortened: (§2)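 CellTiter-Glo luminescence after 48 h exposure gives viability, scaled between DMSO-only (100%) and media-only (0%) controls. Library compounds are pinned onto 500 myeloma cells per well, incubated at 37C with 5% CO2.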

[4] = Quantitative High-Throughput drug screen in 47 multiple myeloma cell lines against the NCATS MIPE library collection: ARD_JJKsccE7 cell viability assay (AID 1918929)
Procedure, shortened: as §1

[5] = Quantitative High-Throughput drug screen in 47 multiple myeloma cell lines against the NCATS MIPE library collection: Karpas620_DSMZ cell viability assay (AID 1918959); further: nearly all actives have a fitted effect of over 30% in size
Procedure, shortened: (§3)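 qHTS of the MIPE 4.0 collection: 500 myeloma cells/well, 48 h drug exposure at 37C in 5% CO2, then CellTiter-Glo for 5 min at room temperature before luminescence reading.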

[6] = Quantitative High-Throughput drug screen in 47 multiple myeloma cell lines against the NCATS MIPE library collection: KMM1_JCRB cell viability assay (AID 1918960); further: nearly all actives have a fitted effect of over 30% in size
Procedure, shortened: as §2

[7] = Quantitative High-Throughput drug screen in 47 multiple myeloma cell lines against the NCATS MIPE library collection: Karpas417_ECACC cell viability assay (AID 1918961); details: Karpas417 myeloma viability, CellTiter-Glo ATP luminescence, 48 h; viability (% of DMSO): at 45.8 µM (top of the series)
Procedure, shortened: as §1

[8] = Quantitative High-Throughput drug screen in 47 multiple myeloma cell lines against the NCATS MIPE library collection: KHM11_PLB cell viability assay (AID 1918962); further: nearly all actives have a fitted effect of over 35% in size
Procedure, shortened: as §3

[9] = Quantitative High-Throughput drug screen in 47 multiple myeloma cell lines against the NCATS MIPE library collection: JIM3_ECACC cell viability assay (AID 1918963; further: nearly all actives have a fitted effect of over 35% in size)
Procedure, shortened: as §3

[10] = Quantitative High-Throughput drug screen in 47 multiple myeloma cell lines against the NCATS MIPE library collection: JIM1_ECACC cell viability assay (AID 1918964)
Procedure, shortened: as §1

[11] = Quantitative High-Throughput drug screen in 47 multiple myeloma cell lines against the NCATS MIPE library collection: INA6_PLB cell viability assay (AID 1918965; further: nearly all actives have a fitted effect of over 55% in size)
Procedure, shortened: as §1

[12] = Quantitative High-Throughput drug screen in 47 multiple myeloma cell lines against the NCATS MIPE library collection: JJN3_DSMZ cell viability assay (AID 1918966; further: nearly all actives have a fitted effect of over 50% in size)
Procedure, shortened: as §1

[13] = Quantitative High-Throughput drug screen in 47 multiple myeloma cell lines against the NCATS MIPE library collection: H1112_PLB cell viability assay (AID 1918967; further: nearly all actives have a fitted effect of over 30% in size)
Procedure, shortened: as §1

[14] = Quantitative High-Throughput drug screen in 47 multiple myeloma cell lines against the NCATS MIPE library collection: Karpas25_ECACC cell viability assay (AID 1918968; further: nearly all actives have a fitted effect of over 35% in size)
Procedure, shortened: as §1

[15] = Quantitative High-Throughput drug screen in 47 multiple myeloma cell lines against the NCATS MIPE library collection: KMS27_JCRB cell viability assay (AID 1918970); further: nearly all actives have a fitted effect of over 30% in size
Procedure, shortened: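 KMS27_JCRB myeloma cells, 500 per well, exposed 48 h at 37 C, 5% CO2 to MIPE 4.0 compounds. Viability from ATP by CellTiter-Glo luminescence, normalized to DMSO (100%) and medium-only (0%) wells.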

[16] = Quantitative High-Throughput drug screen in 47 multiple myeloma cell lines against the NCATS MIPE library collection: KMS12PE_JCRB cell viability assay (AID 1918972); further: nearly all actives have a fitted effect of over 30% in size
Procedure, shortened: as §1

[17] = Quantitative High-Throughput drug screen in 47 multiple myeloma cell lines against the NCATS MIPE library collection: KMS21BM_JCRB cell viability assay (AID 1918974); details: ATP luminescence, 48 h; viability: at 45.8 µM (top of the series)
Procedure, shortened: as §1

[18] = Quantitative High-Throughput drug screen in 47 multiple myeloma cell lines against the NCATS MIPE library collection: KMS26_JCRB cell viability assay (AID 1918975); further: nearly all actives have a fitted effect of over 45% in size
Procedure, shortened: (§4)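 Approved and investigational drugs from MIPE 4.0 were added by pin tool to 500 cells per well. After 48 hours at 37C, ATP-based CellTiter-Glo luminescence indicated remaining viability.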

[19] = Quantitative High-Throughput drug screen in 47 multiple myeloma cell lines against the NCATS MIPE library collection: KMS20_JCRB cell viability assay (AID 1918973); further: nearly all actives have a fitted effect of over 45% in size
Procedure, shortened: as §1

[20] = Quantitative High-Throughput drug screen in 47 multiple myeloma cell lines against the NCATS MIPE library collection: KMS12BM_JCRB cell viability assay (AID 1918971); further: nearly all actives have a fitted effect of over 35% in size
Procedure, shortened: as §4
Potency means the concentration at half of the fitted maximal effect.

SMILES | Potency [1] | Potency [2] | Potency [3] | Potency [4] | Potency [5] | Potency [6] | Potency [7] | Potency [8] | Potency [9] | Potency [10] | Potency [11] | Potency [12] | Potency [13] | Potency [14] | Potency [15] | Potency [16] | Potency [17] | Potency [18] | Potency [19] | Potency [20]
CC(=O)Oc1ccccc1C(=O)Nc1ncc([N+](=O)[O-])s1 | 13.6 µM (active) | 13.6 µM (active) | 34 µM (active) | 21.5 µM (active) | 12.1 µM (active) | 8.55 µM (active) | 13.6 µM (active) | 21.5 µM (active) | 17.1 µM (active) | 27 µM (active) | 17.1 µM (active) | 30.3 µM (active) | 21.5 µM (active) | 8.55 µM (active) | 12.1 µM (active) | 24.1 µM (active) | 17.1 µM (active) | 15.2 µM (active) | – | –
CCCc1nc(C)c2c(=O)[nH]c(-c3cc(S(=O)(=O)N4CCN(CC)CC4)ccc3OCC)nn12 | 9.35 µM (active) | 7.43 µM (active) | 5.26 µM (active) | 6.62 µM (active) | 2.35 µM (active) | 3.72 µM (active) | – | 9.35 µM (active) | 9.35 µM (active) | 5.26 µM (active) | 4.18 µM (active) | 4.18 µM (active) | 10.5 µM (active) | 5.26 µM (active) | 4.69 µM (active) | 2.96 µM (active) | 3.72 µM (active) | 4.69 µM (active) | 11.8 µM (active) | –
CCN(CC)CCn1c(=O)c(Cc2ccc(OC)cc2)nc2ccccc21 | inactive | inactive | inactive | inactive | inactive | inactive | inactive | – | inactive | inactive | – | – | inactive | – | 10.5 µM (active) | inactive | – | inactive | – | inactive
COc1cc2nc(N3CCCN(C)CC3)nc(NC3CCN(Cc4ccccc4)CC3)c2cc1OC | 9.35 µM (active) | 7.43 µM (active) | 8.33 µM (active) | 8.33 µM (active) | 3.72 µM (active) | 7.43 µM (active) | 2.35 µM (active) | 2.35 µM (active) | 9.35 µM (active) | 7.43 µM (active) | 2.35 µM (active) | – | 5.9 µM (active) | 5.26 µM (active) | 4.18 µM (active) | 2.35 µM (active) | 4.69 µM (active) | 5.26 µM (active) | – | 14.8 µM (active)
Cc1ccc(S(=O)(=O)N[C@@H](Cc2ccccc2)C(=O)CCl)cc1 | 16.6 µM (active) | 13.2 µM (active) | 20.9 µM (active) | 16.6 µM (active) | 11.8 µM (active) | 13.2 µM (active) | 11.8 µM (active) | 16.6 µM (active) | 13.2 µM (active) | – | 5.9 µM (active) | 18.7 µM (active) | 16.6 µM (active) | 9.35 µM (active) | 13.2 µM (active) | 16.6 µM (active) | 14.8 µM (active) | 18.7 µM (active) | – | 18.7 µM (active)
NS(=O)(=O)c1cc2c(cc1Cl)NC(C(Cl)Cl)NS2(=O)=O (centres undefined) | inactive | inactive | inactive | inactive | inactive | inactive | – | – | inactive | inactive | – | – | inactive | inactive | inactive | inactive | inactive | – | – | –
